# Experimental data reported in the supplement of paper PMC8728848.
# Many of the other results were omitted from the sample, so the strongest signals are more common in it than they were.
# Key:
# Assay in all cases: glycan array binding signal (z-score within array); higher = stronger binding
# Conditions in all cases: glycan notation: IUPAC condensed, linker removed
# [1] = biological target: Fuc(a1-2)Gal(b1-3)GalNAc(b1-3)Gal(a1-4)Gal(b1-4)Glc
# Procedure, shortened: (§1)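 From the Consortium for Functional Glycomics database, 3228 arrays were curated, keeping only those whose protein sequence was available. Binding is given as a within-array Z-score averaged across arrays sharing a protein sequence and across linkers. Negative Z-scores can be read as non-binding.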
# [2] = biological target: Fuc(a1-2)Gal(b1-3)GlcNAc(b1-3)GalNAc
# Procedure, shortened: as §1
# [3] = biological target: Fuc(a1-2)Gal(b1-3)[Fuc(a1-4)]GlcNAc(b1-2)Man(a1-3)[Fuc(a1-2)Gal(b1-3)[Fuc(a1-4)]GlcNAc(b1-2)Man(a1-6)]Man(b1-4)GlcNAc(b1-4)[Fuc(a1-6)]GlcNAc(b1-4)[Fuc(a1-6)]GlcNAc
# Procedure, shortened: as §1
# [4] = biological target: Fuc(a1-2)Gal(b1-4)[Fuc(a1-3)]GlcNAc(b1-2)Man(a1-3)[Fuc(a1-2)Gal(b1-4)[Fuc(a1-3)]GlcNAc(b1-2)Man(a1-6)]Man(b1-4)GlcNAc(b1-4)[Fuc(a1-6)]GlcNAc
# Procedure, shortened: as §1
# [5] = biological target: Fuc(a1-2)[Gal(a1-4)]Gal(b1-4)GlcNAc
# Procedure, shortened: as §1
# [6] = biological target: Fuc(a1-3)[Gal3S(b1-4)]GlcNAc
# Procedure, shortened: as §1
# [7] = biological target: Fuc(a1-4)GlcNAc
# Procedure, shortened: as §1
# [8] = biological target: Gal(a1-3)Gal(b1-4)[Fuc(a1-3)]GlcNAc
# Procedure, shortened: as §1
# [9] = biological target: Gal(a1-4)GlcNAc
# Procedure, shortened: as §1
# [10] = biological target: Gal(b1-3)Gal
# Procedure, shortened: as §1
# [11] = biological target: Gal(b1-3)GlcNAc(b1-2)Man
# Procedure, shortened: as §1
# [12] = biological target: Gal(b1-3)GlcNAc(b1-3)Gal(b1-4)[Fuc(a1-3)]GlcNAc
# Procedure, shortened: as §1
# [13] = biological target: Gal(b1-3)GlcNAc(b1-3)Gal(b1-4)[Fuc(a1-3)]GlcNAc(b1-6)[Gal(b1-3)GlcNAc(b1-3)]Gal(b1-4)Glc
# Procedure, shortened: as §1
# [14] = biological target: Gal(b1-4)Glc
# Procedure, shortened: as §1
# [15] = biological target: Gal(b1-4)GlcNAc(b1-3)Gal(b1-4)GlcNAc(b1-3)GalNAc
# Procedure, shortened: as §1
# [16] = biological target: Gal(b1-4)GlcNAc(b1-3)GalNAc
# Procedure, shortened: as §1
# [17] = biological target: Gal3S(b1-4)GlcNAc
# Procedure, shortened: as §1
# [18] = biological target: Gal3S(b1-4)[Fuc(a1-3)]GlcNAc
# Procedure, shortened: as §1
# [19] = biological target: GalNAc(a1-3)Gal
# Procedure, shortened: as §1
# [20] = biological target: GalNAc(b1-3)GalNAc
# Procedure, shortened: as §1
# [21] = biological target: GalNAc(b1-3)GlcNAc
# Procedure, shortened: as §1
# [22] = biological target: GalNAc3S(b1-4)[Fuc(a1-3)]GlcNAc
# Procedure, shortened: as §1
# [23] = biological target: GlcNAc(a1-4)Gal(b1-3)GlcNAc
# Procedure, shortened: as §1
# [24] = biological target: GlcNAc(b1-3)Gal(b1-3)GalNAc
# Procedure, shortened: as §1
# [25] = biological target: GlcNAc(b1-3)Gal(b1-4)Glc
# Procedure, shortened: as §1
# [26] = biological target: GlcNAc(b1-3)Gal(b1-4)GlcNAc(b1-2)Man(a1-3)[GlcNAc(b1-3)Gal(b1-4)GlcNAc(b1-2)Man(a1-6)]Man(b1-4)GlcNAc(b1-4)[Fuc(a1-6)]GlcNAc
# Procedure, shortened: as §1
# [27] = biological target: GlcNAc(b1-3)Gal(b1-4)GlcNAc(b1-3)Gal(b1-4)GlcNAc(b1-2)Man(a1-3)[GlcNAc(b1-3)Gal(b1-4)GlcNAc(b1-3)Gal(b1-4)GlcNAc(b1-2)Man(a1-6)]Man(b1-4)GlcNAc(b1-4)[Fuc(a1-6)]GlcNAc
# Procedure, shortened: as §1
# [28] = biological target: GlcNAc(b1-3)Gal(b1-4)GlcNAc(b1-3)Gal(b1-4)GlcNAc(b1-2)[GlcNAc(b1-3)Gal(b1-4)GlcNAc(b1-3)Gal(b1-4)GlcNAc(b1-6)]Man(a1-6)[GlcNAc(b1-3)Gal(b1-4)GlcNAc(b1-3)Gal(b1-4)GlcNAc(b1-2)Man(a1-3)]Man(b1-4)GlcNAc(b1-4)[Fuc(a1-6)]GlcNAc
# Procedure, shortened: as §1
# [29] = biological target: GlcNAc(b1-3)Gal(b1-4)GlcNAc(b1-3)Gal(b1-4)GlcNAc(b1-3)Gal(b1-4)GlcNAc(b1-2)Man(a1-3)[GlcNAc(b1-3)Gal(b1-4)GlcNAc(b1-3)Gal(b1-4)GlcNAc(b1-3)Gal(b1-4)GlcNAc(b1-2)Man(a1-6)]Man(b1-4)GlcNAc(b1-4)[Fuc(a1-6)]GlcNAc
# Procedure, shortened: as §1
# [30] = biological target: GlcNAc(b1-3)Gal(b1-4)GlcNAc(b1-3)Gal(b1-4)GlcNAc(b1-3)Gal(b1-4)GlcNAc(b1-2)[GlcNAc(b1-3)Gal(b1-4)GlcNAc(b1-3)Gal(b1-4)GlcNAc(b1-3)Gal(b1-4)GlcNAc(b1-6)]Man(a1-6)[GlcNAc(b1-3)Gal(b1-4)GlcNAc(b1-3)Gal(b1-4)GlcNAc(b1-3)Gal(b1-4)GlcNAc(b1-2)Man(a1-3)]Man(b1-4)GlcNAc(b1-4)[Fuc(a1-6)]GlcNAc
# Procedure, shortened: as §1
binder,measurement,setting,value
"LysMD3 (Homo sapiens), Q7Z3D4 (protein) MAGRHQNRSFPLPGVQSSGQVHAFGNCSDSDILEEDAEVYELRSRGKEKVRRSTSRDRLDDIIVLTKDIQEGDTLNAIALQYCCTVADIKRVNNLISDQDFFALRSIKIPVKKFSSLTETLCPPKGRQTSRHSSVQYSSEQQEILPANDSLAYSDSAGSFLKEVDRDIEQIVKCTDNKRENLNEVVSALTAQQMRFEPDNKNTQRKDPYYGADWGIG",glycan array binding signal (z-score),[1],0.086
same,glycan array binding signal (z-score),[2],0.587
same,glycan array binding signal (z-score),[3],0.341
same,glycan array binding signal (z-score),[4],1.97
same,glycan array binding signal (z-score),[5],2.84
same,glycan array binding signal (z-score),[6],-0.081
same,glycan array binding signal (z-score),[7],0.681
same,glycan array binding signal (z-score),[8],0.873
same,glycan array binding signal (z-score),[9],0.113
same,glycan array binding signal (z-score),[10],0.706
same,glycan array binding signal (z-score),[11],1.23
same,glycan array binding signal (z-score),[12],2.15
same,glycan array binding signal (z-score),[13],-0.547
same,glycan array binding signal (z-score),[14],-0.555
same,glycan array binding signal (z-score),[15],-0.073
same,glycan array binding signal (z-score),[16],0.375
same,glycan array binding signal (z-score),[17],-0.699
same,glycan array binding signal (z-score),[18],0.294
same,glycan array binding signal (z-score),[19],0.335
same,glycan array binding signal (z-score),[20],1.67
same,glycan array binding signal (z-score),[21],1.85
same,glycan array binding signal (z-score),[22],-0.424
same,glycan array binding signal (z-score),[23],0.45
same,glycan array binding signal (z-score),[24],1.5
same,glycan array binding signal (z-score),[25],0.983
same,glycan array binding signal (z-score),[26],1.83
same,glycan array binding signal (z-score),[27],1.8
same,glycan array binding signal (z-score),[28],1.87
same,glycan array binding signal (z-score),[29],1.68
same,glycan array binding signal (z-score),[30],2.41
